Shown is part of a subset that was picked to be rich in hits.
VACV Venus inh = inhibitors of vaccinia virus (Venus reporter) | Vaccinia virus Venus reporter expression, fluorescence | Potency, µM (top dose mostly 36.5 µM), for inactives: at the top dose activity change, negative = inhibition, actives largely listed as inhibitors | 330,000 tested, 0.46% active | AID 720580; calls by dose curve; tested in A549 cells; further: potency means the concentration at half of the fitted maximal effect; on the % scale 0 is the no-effect control and ±100 the full control effect; nearly all actives have a fitted effect of over 30% in size
CHX counter = counter-screen hit for Shiga toxin inhibitors, cycloheximide. AID 2314. cell reporter, cycloheximide protein synthesis inhibition counterscreen. max response, %. 300,000 tested, 12% active; in the data active means max response mostly above about 13%, no sharp cut-off; inactive means mostly below about 14%; further: read at 38.3 µM for the half of the compounds with a filed dose; 0% is about no effect
LASV entry inh = Lassa virus entry inhibition; Potency, µM (titrated, usually from 37.9 µM), for the others: at the top dose activity change, negative = inhibition, actives largely listed as inhibitors; 300,000 tested, 1.2% active; Lassa virus pseudotype entry inhibition, cell reporter; AID 540256; calls by dose curve; tested in HEK293 cells; further: potency means the concentration at half of the fitted maximal effect; on the % scale 0 is the no-effect control and ±100 the full control effect; nearly all actives have a fitted effect of over 50% in size
Vaccinia mCherry = vaccinia inhibition (mCherry reporter); Potency, µM (top dose mostly 36.5 µM), for inactives: top-dose activity change, negative = inhibition, hits mostly inhibitors; 310,000 tested, 0.63% active; Vaccinia virus mCherry reporter infection, fluorescence; calls by dose curve; tested in A549 cells; further: potency means the concentration at half of the fitted maximal effect; on the % scale 0 is the no-effect control and ±100 the full control effect; nearly all actives have a fitted effect of over 35% in size
Shiga toxin inh = inhibitors of Shiga toxin in Vero cells | Vero cells, Shiga toxin protein synthesis inhibition reporter | inhibition, % at 38.7 µM | 290,000 tested, 9.2% active | AID 2315; in the data active means inhibition mostly above about 28%, no sharp cut-off; inactive means mostly below about 43%; further: 0% is about no effect
Marburg entry inh = Marburg virus entry inhibition; Marburg virus pseudotyped entry inhibition, cell reporter; AID 540276; Potency, µM (top dose mostly 37.8 µM), without a hit: at the highest dose activity change, negative = inhibition, hits mostly inhibitors; 300,000 tested, 1.8% active; calls by dose curve; tested in HEK293 cells; further: potency means the concentration at half of the fitted maximal effect; on the % scale 0 is the no-effect control and ±100 the full control effect
Numbers without * were called inactive; i = inactive; ? = inconclusive; nt = not tested or not shown; [ ] = another dose, or the depositor's remark.

SMILES	VACV Venus inh	CHX counter	LASV entry inh	Vaccinia mCherry	Shiga toxin inh	Marburg entry inh
O=C(Nc1cccc(-c2cn3cccnc3n2)c1)c1cccs1	5%	8	6%	-3%	-3	?
CCc1ccc(CNC(=O)c2cnc3sc(N4CCOCC4)nn3c2=O)cc1	-5%	nt	?	-10%	nt	nt
COc1ccc2c(c1)OC/C(=C\c1ccc(OC)c(O)c1)C2=O	?	nt	nt	i	nt	nt
O=C(NC(=O)c1csnn1)Nc1ccccc1Cl	nt	34*	nt	nt	22	nt
COc1ccc(CCCc2nnc(SCc3nc4ccccc4c(=O)[nH]3)n2C)c(C)c1	nt	1	nt	nt	15	7%
O=C(NC1CCCC1)c1ccc(CSCc2ccccc2F)o1	nt	31*	?	nt	31	16%
O=C(Nc1nc(-c2ccc(F)cc2)cs1)C1CCN(C(=O)c2ccc(F)cc2)CC1	?	nt	-28%[46.1 µM]	?	nt	11µM*
CSc1nc(/C=C2\C=Nc3ccccc32)c(O)n1C	-24%	17*	9%	?	117*	?
O=C(N/N=C/c1ccccc1)c1ccco1	-10%	36*	?	-15%	100*	?
COc1cc(/C=C2\CC/C(=C\c3cc(OC)c(OC)c(OC)c3)C2=O)cc(OC)c1OC	-17%	-4	-22%	-9%	-1	?
Cc1ccc(C)c(NC(=O)Cn2cc(C(=O)c3cccs3)c3ccccc32)c1	-27%	nt	?	-1%	nt	?
COc1cccc(NC(=S)/C(=C(\[O-])c2ccc([N+](=O)[O-])cc2)[n+]2ccccc2)c1	-7%	24*	nt	-22%	66*	nt
COc1ccc(-n2c(=O)c3sc4ccccc4c3n(Cc3ccccc3)c2=O)cc1	-6%	nt	-3%[46.1 µM]	-6%	nt	?
CCCc1ccc2c(N)c(C#N)sc2n1	-12%	6	-9%	-12%	22	0%
CCn1cc(Cl)c(C(=O)Nc2ccc(OC)c(OC)c2)n1	-16%	21*	-4%[46.1 µM]	i	55*	-2%[46.1 µM]
O=C1C2=C(C(=O)c3ccccc31)[C@H]1O[C@](c3ccsc3)(Cc3ccccc31)O2	nt	nt	nt	nt	nt	-8%[14.2 µM]
CSc1ncccc1C(=O)NCC(c1cccs1)N1CCOCC1 (configuration not stated)	-15%	nt	-1%	-17%	nt	1%
COc1ccc(NC(=O)CCSc2ccc(C)cc2)cc1	-13%	1	27%	-14%	1	5%
COc1ccc(C(=O)N/N=C(\C)CC(=O)Nc2ccc(N(C)C)cc2)c(OC)c1	-28%	19	12%	-10%	nt	-17%
C[C@@H]1CCC(=O)N(CC[C@H](Sc2ccccc2)c2ccccc2)CC1	?	10*	nt	-2%	14	nt
Cc1cc(C)n(-c2ccc(NN=C(C#N)C#N)cc2)n1	nt	14	nt	nt	18	nt
Cc1nnc(SC(=O)N2c3ccccc3Sc3ccccc32)s1	?	-3	21µM*	10µM*	-12	?
O=C(O)c1sc2cc(C(F)(F)F)cnc2c1-c1ccccc1	nt	-4	1%	nt	-6	1%
Cc1ccc(C(=O)NCCNc2ccc(Cl)cc2[N+](=O)[O-])o1	nt	-2	0%	nt	13	-1%
OC1CCCCC1/C=N/n1c2c(c3c1CCCC3)CCCC2 (configuration not stated)	nt	nt	nt	nt	nt	12%
SMILES	VACV Venus inh	CHX counter	LASV entry inh	Vaccinia mCherry	Shiga toxin inh	Marburg entry inh
CCC(C(=O)Nc1cccc(S(=O)(=O)N(C)c2ccccc2)c1)c1ccccc1 (configuration not stated)	-20%	nt	11µM*	-13%	nt	?
Cc1cccc2cc(CN(Cc3cccnc3)C(=S)NCCCN(C)C)c(=O)[nH]c12	3%	-1	14%	i	17	2%[46.1 µM]
Cn1c(C(=O)NCCc2ccccc2)cc2c(=O)n3ccccc3nc21	-7%	nt	36%[46.1 µM]	-7%	nt	nt
O=C(COCc1cc(-c2ccc(F)cc2)on1)Nc1cc(Cl)ccc1O	-6%	nt	-10%[46.1 µM]	-12%	nt	3%[46.1 µM]
Cc1nn(-c2cc(C(F)(F)F)ccc2Cl)c2nc(C(F)(F)F)[nH]c(=O)c12	-11%	-1	1%	i	-3	9%
COC(=O)C(O)(c1ccc(NC(=O)NC2CCCCC2)cc1)C(F)(F)F (configuration not stated)	-8%	35*	?	i	39*	?
CCc1nnc(SCc2cc(C)ccc2C)c2cc3sc(C)cc3n12	-15%	nt	-5%[46.1 µM]	0%	nt	nt
O=C(COC(=O)c1ccccc1OCCOc1ccccc1)Nc1ccccc1Br	-16%	nt	nt	-7%	nt	nt
COc1ccc(CNC(=S)Nc2cccc(OC)c2)cc1	-3%	-3	?	-22%	9	?
Cn1nc(C(=O)Nc2nc3ccccc3[nH]2)ccc1=O	-16%	46*	?	i	84*	?
CCOc1ccccc1C(=O)N[C@H](C(=O)OCc1cc(=O)oc2cc(C)ccc12)C(C)C	?	26*	-10%	?	17	?
O=C(CNC(=S)NC(=O)c1ccccc1Br)c1ccccc1	-14%	15	9%	-12%	18	-18%[46.1 µM]
CCC(Oc1cc(Cl)ccc1Cl)C(=O)N1CCCN(C)CC1 (configuration not stated)	-6%	0	16%	-17%	8	-29%
CC(CNC(=O)C1CCN(C(=O)c2cc3sccc3n2C)CC1)c1ccccc1 (configuration not stated)	-11%	nt	nt	-4%	nt	1%[46.1 µM]
c1ccc(-c2nc(NCc3ccco3)c3ccccc3n2)nc1	11µM*	9	?	?	-1	?
CC(OC(=O)C1=Cc2ccccc2OC1)C(=O)NCc1ccco1 (configuration not stated)	-14%	23*	nt	-1%	42	nt
Brc1ccc(-c2ncc3ccccn23)cc1	nt	60*	nt	nt	88*	nt
O=C(NCCc1ccc2c(c1)OCCO2)c1cc(F)cc(F)c1	-16%	25*	?	-16%	21*	0%
Cc1cc(C)c(NC(=O)Nc2ccccc2)c(Cl)c1	-7%	7	1%	-12%	23	?
Cc1cccc(/C=C2\Sc3ccc(C(=O)NCC4CCCO4)cc3N(C)C2=O)c1 (configuration not stated)	-25%	-4	?	-6%	-4	7.1µM*
CC[n+]1c(/C=C/N(C)c2ccccc2)sc2ccc(Cl)cc21	-9%	-2	?	-8%	2	2.9µM*
Cc1cccc(N/N=C/c2ccc(C)s2)c1	nt	40*	nt	nt	80*	nt
CC1=CC(C)(C)Nc2ccc(OC(=O)c3cccnc3)cc21	nt	27*	?	nt	94*	?
CCS(=O)(=O)Nc1cc(C(=O)N2CCCN(C=O)CC2)c2c(c1)nc(-c1ccccc1)n2C	-15%	nt	nt	i	nt	nt
Cc1nn2c(=O)cc(COC(=O)c3ccc(NC(=O)c4cccs4)cc3)nc2s1	?	nt	13%[46.1 µM]	?	nt	nt
